Consider 13 compounds from PubChem BioAssay (EPA / NIEHS).

Results filed as inconclusive are left out. Activity calls are given as the source filed them. The calls were made as follows, unless noted: active = hit-call score of the fitted dose curve at least 0.9, where 1 is the maximum; inconclusive = response in the unintended direction; inactive = score below 0.9.

The nature of assay [1]: TOX21_p53_BLA_p2_viability: Viability Assessment in the Tox21 HCT-116 p53 Agonism Beta-lactamase Assay, Phase 2 (AID 2283591).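 Also: compound exposure lasted 16 h at 37 °C; actives lower the ATP signal meaning cytotoxicity.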 In a few lines: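 HCT116 p53-bla cells, 4000/well, dosed after 5 h plating (217-fold dilution of DMSO stocks) and incubated 16 h at 37C. Viability taken as cellular ATP by CellTiter-Glo luminescence after 30 min RT; signal loss marks cytotoxicity.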

The target of assay [2] is Cellular tumor antigen p53 (Homo sapiens) (UniProt P04637). Briefly: TOX21_p53_BLA_p2_ratio: Tox21 HCT-116 p53 Agonism Beta-lactamase Assay, Ratio, Phase 2 (AID 2283592). The gist of the method: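 In this cell-based reporter format, HCT116 cells were dosed with chemicals delivered from DMSO by 217-fold dilution and incubated 16 h at 37C. Emission at 460 and 530 nm after 2 h CCF4-AM loading provided the ratio, fitted upward versus DMSO.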

A short description of assay [3]: TOX21_p53_BLA_p3_viability: Viability Assessment in the Tox21 HCT-116 p53 Agonism Beta-lactamase Assay, Phase 3 (AID 2283593).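 Also: cells exposed to compound for 16 h before reading.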 The gist of the method:
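HCT116 cells, 4000/well, dosed 5 h after plating by pin transfer (217-fold dilution from DMSO stock) and incubated 16 h at 37C, 5% CO2. Viability read as ATP luminescence with CellTiter-Glo after 30 min at room temperature.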

In assay [4] the target is Cellular tumor antigen p53 (Homo sapiens) (UniProt P04637). The assay can be described thus: TOX21_p53_BLA_p3_ratio: Tox21 HCT-116 p53 Agonism Beta-lactamase Assay, Ratio, Phase 3 (AID 2283596). In a few lines: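 HCT116 p53-bla cells (4000/well) given compound in DMSO (217-fold dilution) after 5 h, incubated 16 h at 37C. CCF4-AM substrate 2 h at room temperature; 460/530 nm emission ratio, gain fitted against DMSO.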

The nature of assay [5]: TOX21_p53_BLA_p4_viability: Viability Assessment in the Tox21 HCT-116 p53 Agonism Beta-lactamase Assay, Phase 4 (AID 2283597).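 Also: hits lower the luminescence signal meaning cytotoxicity.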 In a few lines:
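We seeded HCT116 p53 reporter cells at 4000/well and waited 5 h. We then added compounds in DMSO at a 217-fold dilution and incubated for 16 h. Viability was read as CellTiter-Glo luminescence after 30 min at RT.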

The nature of assay [6]: TOX21_p53_BLA_p5_viability: Viability Assessment in the Tox21 HCT-116 p53 Agonism Beta-lactamase Assay, Phase 5 (AID 2283600). In a few lines:
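Compounds, pinned from DMSO at 217-fold dilution, were left on the cells for 16 h. The viability endpoint was ATP content measured by CellTiter-Glo luminescence, where falling signal reflects cytotoxicity.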

Assay [7] concerns the target Cellular tumor antigen p53 (Homo sapiens) (UniProt P04637). The assay can be described thus: TOX21_p53_BLA_p4_ratio: Tox21 HCT-116 p53 Agonism Beta-lactamase Assay, Ratio, Phase 4 (AID 2283601). The gist of the method:
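HCT-116 p53 beta-lactamase reporter cells (4000/well) preincubated 5 h, then compound (217-fold dilution of DMSO stock) for 16 h at 37C. CCF4-AM substrate added 2 h at room temperature; 460/530 nm emission ratio fitted upward versus DMSO.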

The target is the same in assay [8]. The assay can be described thus: TOX21_p53_BLA_p5_ratio: Tox21 HCT-116 p53 Agonism Beta-lactamase Assay, Ratio, Phase 5 (AID 2283599). In a few lines: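 HCT-116 p53-bla cells (4000/well) plated 5 h, dosed with compound (217-fold DMSO dilution) for 16 h at 37 C; CCF4-AM substrate 2 h at room temperature. Activity is the 460/530 nm emission ratio (405 nm excitation), fitted in gain-of-signal direction versus DMSO.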

The nature of assay [9]: CCTE_Deisenroth_DEVTOX-GLR_legacy_CellCount: (Legacy) Viability Assessment in CCTE's DevTox GLR-Endo Assay, Deisenroth Lab (AID 2284331; active = hit-call score of the fitted dose curve at least 0.9, where 1 is the maximum; inactive = score below 0.9). As to conditions: actives raise or lower the signal. In a few lines:
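RUES2-GLR human pluripotent cells were seeded 24 h, then differentiated 48 h with two compound doses at 24 h intervals (10-point, 1 nM - 200 uM). Fixed nuclei were imaged and counted; bidirectional fitting versus 0.2% DMSO.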

Assay [10] relates to SRY-box transcription factor 17 (SOX17) Protein Expression, Deisenroth Lab, SOX17 (gene 64321). The assay can be described thus: CCTE_Deisenroth_DEVTOX-GLR_legacy_Sox17: (Legacy) CCTE's DevTox GLR-Endo Assay Evaluation of SRY-box transcription factor 17 (SOX17) Protein Expression, Deisenroth Lab (AID 2284341; active = hit-call score of the fitted dose curve at least 0.9, where 1 is the maximum; inactive = score below 0.9). As to conditions: actives raise or lower the signal. In a few lines:
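Percent SOX17-positive cells, scored by high-content imaging as mean intensity exceeding pluripotent-control median by 5x BMAD, divided by cell count. Human RUES2-GLR endoderm differentiation, 48 h, two exposures 24 h apart, 1 nM–200 uM; DMSO-referenced bidirectional fitting.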

The subject of assay [11] is SRY-box transcription factor 2 (SOX2) Protein Expression, Deisenroth Lab, SOX2 (gene 6657). Briefly: CCTE_Deisenroth_DEVTOX-GLR_legacy_Sox2: (Legacy) CCTE's DevTox GLR-Endo Assay Evaluation of SRY-box transcription factor 2 (SOX2) Protein Expression, Deisenroth Lab (AID 2284346; active = hit-call score of the fitted dose curve at least 0.9, where 1 is the maximum; inactive = score below 0.9). The gist of the method: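 RUES2-GLR human pluripotent cells were differentiated for 48 h with two chemical doses 24 h apart, over 1 nM-200 uM. Sox2+ cells were those above 5x BMAD of the endoderm-control median; percent Sox2+ minus the 0.2% DMSO median was used, from n=4 replicates.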

Assay [12] relates to SRY-box transcription factor 17 (SOX17) Protein Expression, Deisenroth Lab, SOX17 (gene 64321). Briefly: CCTE_Deisenroth_DEVTOX-GLR_Endo_SOX17: CCTE's DevTox GLR-Endo Assay Evaluation of SRY-box transcription factor 17 (SOX17) Protein Expression, Deisenroth Lab (AID 2284413; active = hit-call score of the fitted dose curve at least 0.9, where 1 is the maximum; inactive = score below 0.9). The gist of the method:
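RUES2-GLR human pluripotent cells were differentiated toward endoderm for 48 h and received two compound doses 24 h apart (1 nM - 200 uM, 10 points). High-content imaging of fixed cells gave the percent SOX17+ cells per cell count, expressed as percent change versus 0.2% DMSO.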

The subject of assay [13] is Brachyury (BRA) Protein Expression, TBXT (gene 6862). Briefly: CCTE_Deisenroth_DEVTOX-GLR_Endo_BRA: CCTE's DevTox GLR-Endo Assay Evaluation of Brachyury (BRA) Protein Expression, Deisenroth Lab (AID 2284417; active = hit-call score of the fitted dose curve at least 0.9, where 1 is the maximum; inactive = score below 0.9). The gist of the method:
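Endpoint is the fraction of BRA reporter-positive cells over total nuclei, corrected by subtracting the 0.2% DMSO value. Chemicals (1 nM - 200 uM, 10 points) were dosed twice during 48 h differentiation of RUES2-GLR cells, read by imaging.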

Assay [14] can be described thus: CCTE_Deisenroth_DEVTOX-GLR_Endo_CellCount: Viability Assessment in CCTE's DevTox GLR-Endo Assay, Deisenroth Lab (AID 2284420; active = hit-call score of the fitted dose curve at least 0.9, where 1 is the maximum; inactive = score below 0.9). The gist of the method: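 Nuclei counted by fluorescence microscopy as a surrogate for cell number, expressed as percent change relative to 0.2% DMSO control. Human RUES2-GLR cells, 48 h differentiation, dosed twice; 1 nM - 200 uM series.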

Assay [15] deals with SRY-box transcription factor 17 (SOX17) Protein Expression, Deisenroth Lab, SOX17 (gene 64321). The assay can be described thus: CCTE_Deisenroth_DEVTOX-GLR_Pluri_SOX17: CCTE's DevTox GLR-Pluri Assay Evaluation of SRY-box transcription factor 17 (SOX17) Protein Expression, Deisenroth Lab (AID 2284427). The gist of the method: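 Readout: percent SOX17+ cells (SOX17+ count/cell count) by high-content imaging of an inducible fluorescent reporter, corrected for 0.2% DMSO solvent control. RUES2-GLR cells, 48 h differentiation, dosed twice at 24 h intervals, 1 nM - 200 uM.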

The nature of assay [16]: CCTE_Deisenroth_DEVTOX-GLR_Pluri_CellCount: Viability Assessment in CCTE's DevTox GLR-Pluri Assay Evaluation of Total Cell Counts, Deisenroth Lab (AID 2284430; active = hit-call score of the fitted dose curve at least 0.9, where 1 is the maximum; inactive = score below 0.9). The gist of the method:
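RUES2-GLR human pluripotent cells, seeded 24 h, then differentiated 48 h with two chemical exposures 24 h apart; 10-point series 1 nM - 200 uM. Fixed, nuclear-stained, imaged (5 fields/well); nuclei count as % change vs 0.2% DMSO.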

A short description of assay [17]: CCTE_Harrill_HTTr_Viability_MCF7: CCTE's 6-hour Cell Viability Assessment for the High-Throughput Transcriptomics (HTTr) Platform, in MCF-7 cells cultured in DMEM + 10% fetal bovine serum, Harrill Lab (AID 2284010; active = hit-call score of the fitted dose curve at least 0.9, where 1 is the maximum; inactive = score below 0.9). In a few lines: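 Membrane integrity was scored by high-content imaging of propidium iodide dye exclusion after a 6 h exposure across an eight-point dilution series. Data were fitted bidirectionally relative to DMSO as negative control and baseline.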

The nature of assay [18]: CCTE_Harrill_HTTr_Apoptosis_MCF7: CCTE's 6-hour Apoptosis Assessment for the High-Throughput Transcriptomics (HTTr) Platform, in MCF-7 cells cultured in DMEM + 10% fetal bovine serum, Harrill Lab (AID 2284011; active = hit-call score of the fitted dose curve at least 0.9, where 1 is the maximum; inactive = score below 0.9). In a few lines: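 Read-out: CellEvent Caspase 3/7 Green signal by high content imaging, gain-of-signal indicating apoptosis. MCF-7 cells, DMEM + 10% FBS, eight-point dilution series, 6 h exposure. Curves fitted bidirectionally relative to DMSO negative control.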

Usually AC50 stands for the concentration at which the activity in the assay is half-maximal.

Sequence of Cellular tumor antigen p53 (Homo sapiens) (P04637 whole entry, looked up): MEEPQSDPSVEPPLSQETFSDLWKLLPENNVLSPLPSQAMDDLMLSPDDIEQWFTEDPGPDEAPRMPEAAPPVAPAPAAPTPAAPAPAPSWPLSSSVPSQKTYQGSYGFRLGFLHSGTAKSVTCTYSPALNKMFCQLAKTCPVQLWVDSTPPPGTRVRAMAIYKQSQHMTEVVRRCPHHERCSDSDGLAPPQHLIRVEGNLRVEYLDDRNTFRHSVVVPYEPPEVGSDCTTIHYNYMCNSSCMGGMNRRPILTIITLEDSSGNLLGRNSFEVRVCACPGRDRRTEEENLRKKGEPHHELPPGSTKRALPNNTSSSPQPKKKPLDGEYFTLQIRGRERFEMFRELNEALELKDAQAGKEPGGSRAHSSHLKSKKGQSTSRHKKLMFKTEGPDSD

For the compound `C1=CC2C3C=CC(C3)C2C1` (stereo unspecified) (tested in a mixture with another compound), the call in assay [1], in assay [2], in assay [3], in assay [4], in [5] and in [6] was inactive.
With `CCCCCCCCCI`, the outcome in [1], in [2], in assay [3], in [4], in assay [5] and in [6] was inactive. Besides, in [7], the result was inactive.
On to `C[S+](C)CCC(N)C(=O)O` (stereo unspecified), for which the result in [1], in assay [2], in [3], in [4], in assay [5] and in assay [6] was inactive.
As to `Cc1ccc2c(n1)Oc1ccc(C(C)C(=O)OCC(=O)N(C)C)cc1C2` (stereo unspecified), the outcome in assay [1], in assay [2], in [3], in [4], in assay [5] and in assay [6] was inactive.
As for `CC(C)(C)c1ccc(C(=O)CCCN2CCC(OC(c3ccccc3)c3ccccc3)CC2)cc1`, the call in assay [1], in [2], in [5] and in [6] was inactive. For the same compound, the AC50 in assay [3] is 31.1 µM (active); in assay [4], 34.6 µM (active).
Turning to `O=[N+]([O-])c1cccc(I)c1`, the call in assay [1], in assay [2], in assay [3], in assay [4], in [5] and in assay [6] was inactive. Also, in assay [7], the result was inactive.
With `Cc1cccc(C)c1NC(=O)c1ccccc1C(=O)O`, the result in [1], in assay [2], in assay [3], in assay [4], in assay [5] and in [6] was inactive. Also, in assay [7], the result was inactive.
As for `Cc1ccc(NC(=O)c2ccc(CN3CCN(C)CC3)cc2)cc1Nc1nccc(-c2cccnc2)n1`, the compound was called inactive in [1], in [2], in assay [3], in [4], in assay [5] and in [8]. In addition, the result in assay [7] was inactive. Further, the AC50 in assay [9] is 15.9 µM (active); in [10] it was 16.5 µM (active); in assay [11] it was 19.3 µM (active); in assay [12] it was 14.2 µM (active); in [13], 22.7 µM (active); in [14], 15.8 µM (active). Also, the AC50 is 47.4 µM (active) in assay [15] and 22.4 µM (active) in assay [16].
In the case of `COc1cc2c(cc1OC)-c1cc3ccc(OC)c(OC)c3c[n+]1CC2`, the result in assay [1], in assay [2], in assay [3], in assay [4], in assay [5] and in assay [6] was inactive.
Take `COC(=O)c1ccc(C(=O)O)cc1`: the compound was classed as inactive in [1], in assay [2], in assay [3], in [4], in assay [5] and in [6]. In addition, in assay [7], the result was inactive.
For the compound `O=C(NOCC1CC1)c1ccc(F)c(F)c1Nc1ccc(I)cc1Cl`, the call in assay [1] was inactive. In addition, the AC50 was 7.89 µM (active) in assay [2]; 23 µM (active) in assay [3]; 23.9 µM (active) in assay [4]; 23 µM (active) in assay [5]; 19.7 µM (active) in [6]; 30.5 µM (active) in assay [7].
Take `C#CCN(C)Cc1ccccc1`: the call in assay [1], in assay [2], in assay [3], in [4], in assay [5] and in assay [8] was inactive. The result in assay [7], in assay [17] and in assay [18] was inactive.
Consider `CC(=O)OCCN(CCOC(C)=O)c1ccc(N=Nc2ccc([N+](=O)[O-])cc2C#N)cc1`, for which the outcome in assay [1], in assay [2], in assay [3], in assay [4], in assay [5] and in assay [6] was inactive. Moreover, the result in assay [7] was inactive.
